Source: PubChem (National Center for Advancing Translational Sciences (NCATS))
PK Bst – modulators of Bacillus stearothermophilus pyruvate kinase. purified pyruvate kinase, luminescence ATP production; ribose 5-phosphate activator present at AC10. hit rate 1.2% among 51,000. Potency, µM; in the data active = potency below about 11 µM; inconclusive = mostly about 12 µM to 25 µM;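 the screen sought inhibitors and activators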;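 note: scaled between full activation by ribose 5 phosphate and full inhibition by luteolin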
FLuc inh – firefly luciferase inhibition | Potency, µM (top dose mostly 57.1 µM), inactives show at the top dose activity change, negative = inhibition, hits mostly inhibitors | hit rate 2.2% among 72,000 | purified firefly luciferase, luminescence, 8 min | AID 411 | P08659; note: % is set by controls: 0 for no effect and ±100 for the full control effect; nearly all actives have a fitted effect of over 40% in size
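Compounds were tested as concentration series (qHTS) against purified P. pyralis luciferase with luciferin and 10 uM ATP in 50 mM imidazole pH 7.2, 50 mM KCl, 7 mM MgCl2, 0.01% Tween 20, 0.05% BSA. Luminescence was read after 8 min at ambient temperature.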
HEK293 cAMP ctrl – counter-screen for TSHR agonists: cAMP increase in parental HEK293; Potency, µM (doses to about 57.1 µM), without a hit: at the top dose activation, usual class: activators; hit rate 2.5% among 73,000; parental HEK293 CNG cAMP sensor, membrane potential fluorescence; note: % of control where 0% means no effect; nearly all actives have a fitted effect of over 55% in size
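Parental HEK 293 cells stably expressing a cAMP-gated CNG channel were loaded with membrane potential dye containing 100 uM RO 20-1724 for 60 min. Compound added for 30 min; depolarization read as fluorescence intensity at 590 nm.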
TSHR agonist – activates the human thyroid stimulating hormone receptor; Potency, µM (top dose mostly 57.1 µM), inactives show at the top dose activation, hits mostly activators; HEK293-CNG-TSHR cells (CNG channel as cAMP sensor), membrane potential dye, cAMP; P16473; hit rate 0.48% among 73,000; active = well fitted activation curve with a large enough effect in the main read-out, with a control signal flat, not every such curve was filed as active; inconclusive = small, poorly fitted or top-dose-only effect, or a change in a side signal; inactive = no such curve, though single readings can be large or run the other way; % of control where 0% means no effect;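 note: the control signal comes from parental cells without the receptor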
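HEK 293 cells stably expressing TSHR and a cAMP-gated CNG channel; parental CNG-only cells as counterscreen. Cells preloaded 60 min with membrane potential dye plus 100 uM RO 20-1724, then compound 30 min; fluorescence read at 590 nm.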
Tau fil binding – binds recombinant human tau filaments. recombinant tau filaments, thioflavin S fluorescence, 15 h; filaments grown with octadecylsulfate alongside compound. Potency, µM (top dose mostly 57.1 µM), without a hit: top-dose activity change, negative = inhibition. hit rate 2% among 71,000;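 note: % is set by controls: 0 for no effect and ±100 for the full control effect; actives lower thioflavin S fluorescence by blocking filaments or displacing dye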
Target sequence (P10636 whole entry, looked up): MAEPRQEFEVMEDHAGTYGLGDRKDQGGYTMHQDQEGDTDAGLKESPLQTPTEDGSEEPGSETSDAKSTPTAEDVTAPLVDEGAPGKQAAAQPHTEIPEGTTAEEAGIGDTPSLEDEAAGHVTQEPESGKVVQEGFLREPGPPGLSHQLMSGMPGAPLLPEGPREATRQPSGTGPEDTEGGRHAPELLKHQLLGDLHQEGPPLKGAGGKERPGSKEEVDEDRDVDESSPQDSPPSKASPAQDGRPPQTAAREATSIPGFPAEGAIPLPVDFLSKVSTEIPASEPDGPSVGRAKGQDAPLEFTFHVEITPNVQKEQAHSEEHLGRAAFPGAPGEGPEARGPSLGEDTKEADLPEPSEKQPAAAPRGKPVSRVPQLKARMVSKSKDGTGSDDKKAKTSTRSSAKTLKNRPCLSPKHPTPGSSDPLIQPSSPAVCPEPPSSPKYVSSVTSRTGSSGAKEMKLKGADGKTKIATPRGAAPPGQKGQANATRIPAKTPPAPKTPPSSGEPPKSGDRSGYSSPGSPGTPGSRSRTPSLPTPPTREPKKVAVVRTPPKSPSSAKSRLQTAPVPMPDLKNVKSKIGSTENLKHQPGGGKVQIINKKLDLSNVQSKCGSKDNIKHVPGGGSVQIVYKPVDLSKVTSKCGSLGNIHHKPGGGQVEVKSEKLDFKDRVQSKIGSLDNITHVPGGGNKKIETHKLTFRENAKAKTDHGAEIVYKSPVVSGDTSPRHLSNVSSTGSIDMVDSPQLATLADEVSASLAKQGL
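His-tagged recombinant human tau (exons 2, 3 and 10 included), 1 uM, was induced to fibrillize by 30 uM sodium octadecylsulfate with compound present. After 15 h at 37 C, thioflavine S fluorescence (ex 450, em 510 nm) was read.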
ERK AVP inh – vasopressin-driven ERK pathway inhibition | HEK293-V1b, vasopressin-stimulated pERK AlphaScreen | Potency, µM (highest dose often 57.5 µM), for the others: top-dose activity, negative = inhibition, actives largely listed as inhibitors | hit rate 0.99% among 72,000; note: % is set by controls: 0 for no effect and ±100 for the full control effect; nearly all actives have a fitted effect of over 55% in size
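Overnight-seeded V1b-HEK293 cells in 1% FBS got compound, then vasopressin (25 nM final, 5 min, 37C), then lysis buffer. AlphaScreen detection of phospho-ERK; activity normalized to basal and full-stimulation controls.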
* = called active by the depositor; i = inactive; ? = inconclusive; nt = no result given; [ ] = dose if it differs, or a comment. Rows were chosen to be rich in hits. Some 7.2% of all compounds tested hit in one or more screens of this group. Unless noted, calls come from the whole dose curve; as a rule, active = well fitted curve in the direction sought with a large enough effect; inconclusive = small, poorly fitted or top-dose-only effect, or another doubt; inactive = no such curve, though single readings can be large; an effect the other way counts as inactive or inconclusive. Potency is the fitted concentration of half-maximal effect.

SMILES	PK Bst	FLuc inh	HEK293 cAMP ctrl	TSHR agonist	Tau fil binding	ERK AVP inh
CCCCCCCCCCCCCCC[C@H](O)[C@H](N)CO	nt	1%	-6%	2%	0%	-6%
Cc1cc(=O)oc2cc(OC(C)C(=O)N3CCCc4ccccc43)ccc12 (stereo not given)	>57	-5%	25µM*	?	7%	-25%
CN1CCCN=C1/C=C\c1cccs1	nt	7%[25.5 µM]	-1%[25.6 µM]	-4%[25.6 µM]	9%[25.6 µM]	17%[25.7 µM]
CCN(CC)c1ccc2cc(NC(=O)CCC(=O)O)c(=O)oc2c1	i	16µM*	1%	-13%	i	-2%
CCOc1ccc(NC(=O)c2nccnc2CO)cc1	?	16µM*	6%	2%	6%	-2%
Cc1ccc(Cn2cccc(NC(=O)c3ccco3)c2=O)cc1	nt	-7%	16µM*	?	-17%	11%
Cc1nc2nc(-c3cccs3)cn2nc1C	nt	20µM*	-5%	6%	i	-8%
CCOC(=O)c1oc2ccc(Br)cc2c1CSc1nnc(C)s1	>57	1%	32µM*	?	18%	12%
CCn1c(SCC(=O)N2CCCC2)nc2c1c(=O)n(C)c(=O)n2C	>57	1%	1%	-1%	6%	20µM*
COc1ccc(CNc2nc(-c3ccc(C(=O)N(C)C)cc3)nc3ccccc23)c(OC)c1	nt	-2%[2.29 µM]	22%	25µM*	-4%	0%
Cc1cnc(CNc2ncnc3ccc(-c4ccccc4Cl)cc23)cn1	nt	-1%[2.29 µM]	?	?	26%	20µM*
CC(C)NCC[C@@H](O)c1cc2ccccc2o1	nt	3%[11.4 µM]	8%[11.4 µM]	2%[11.4 µM]	-13%[11.4 µM]	10%[11.5 µM]
O=c1c(-c2ccc(F)c(F)c2)nc2cncnc2n1Cc1ccccc1Cl	nt	-3%[11.4 µM]	-11%	-36%	7.9µM*	?
COc1ccc(C(=O)Nc2cc(OC)ccc2OC)cc1	nt	20µM*	14%	12%	9%	-4%
Cn1c(=O)c(-c2ccc(Cl)cc2)nc2cnc(Oc3ccccc3)nc21	nt	1%[11.4 µM]	14%	5%	?	7%
CC(=O)OC[C@@H]1O[C@@H](O/N=C2/C[C@@H](O)[C@@H](O)[C@@H]3[C@@H]4C(=O)N(Cc5ccccc5)C(=O)[C@H]4CC[C@@H]23)[C@H](OC(C)=O)[C@H](OC(C)=O)[C@@H]1OC(C)=O	nt	1%[11.4 µM]	8%[11.4 µM]	-5%[11.4 µM]	nt	7%[11.5 µM]
CCCCc1nc2n[nH]c(N)c2c2c1CCC2	nt	-1%	7%	nt	-12%	16µM*
CCOc1ccc(OCc2ccc(C(=O)N3CCCC3)o2)cc1	>57	-1%	12%	nt	7%	13%
COC(=O)C(NC(=O)c1ccccc1)c1ccccc1 (stereo not given)	nt	-3%	6%	-2%	-6%	-9%
O=C1c2oc3ccccc3c(=O)c2C(c2cccc(Br)c2)N1Cc1ccco1 (stereo not given)	>57	1%	13µM*	?	-9%	-26%
CC(C)C[C@@H](CC(=O)N[C@H](CC(=O)N[C@@H]1CCNC[C@H]1C(=O)N[C@H](CC(=O)N[C@@H](CCC(=O)O)CC(=O)O)Cc1c[nH]c2ccccc12)C(C)C)NC(=O)[C@@H]1CNCC[C@H]1N	nt	nt	5%	6%	-10%	nt
O=c1c(-c2cc(F)cc(F)c2)nc2cnc(N3CCNCC3)nc2n1Cc1ccc(F)cc1	nt	2%[11.4 µM]	-16%	-3%	4µM*	?
CCN(CC)C(=O)Oc1ccc2c(=O)c(-c3ccc(OC)cc3)coc2c1	>57	-29%	?	?	18%	?
C/C(=N\O)c1cccc[n+]1Cc1ccccc1	nt	4%[11.4 µM]	-5%[11.4 µM]	4%[11.4 µM]	3%[11.4 µM]	-17%[11.5 µM]
COc1ccccc1Nc1cc(C(=O)NCCCN2CCOCC2)c2ccccc2n1	nt	-17%	?	?	-20%	-8%
Cc1cnc(CNc2ncnc3ccc(-c4ccc(N(C)C)cc4)cc23)cn1	nt	-3%[2.29 µM]	-8%	19%	25µM*	?
OC(CCCCN1CCCCC1)c1ccccc1 (stereo not given)	>57	2%	12%	2%	-3%	10%
CCOC(=O)N1CCN(Cc2cc(=O)oc3ccc4ccccc4c23)CC1	>57	1%	25µM*	?	7%	-3%
Cc1cc(N2CCN(c3ccccc3)CC2)n2nnnc2n1	>57	0%	2%	-5%	-13%	9%
